This is a sample that favours compounds with a hit; in the whole collection about 6.2% have one here.
KB-3-1 cytotox: KB-3-1 parental cell cytotoxicity; KB-3-1 viability, CellTiter-Glo ATP luminescence, 72 h; Potency, µM (series often up to 46.1 µM), actives largely listed as cytotoxic; 400,000 compounds, 1.4% hits; also: % is scaled to controls: 0 for no effect and ±100 for the full control effect; nearly all actives have a fitted effect of over 60% in size
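Screening of KB-3-1 cells (DMEM, 10% FBS, phenol-red free) ran from lowest to highest compound concentration; after 72 h at 37 °C viability was read luminescently and curves fitted.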
S2 tox: cell viability loss in ATXN counter-screen; Potency, µM (titrated, usually from 56.7 µM), usual class: cytotoxic; 400,000 compounds, 0.49% hits; AID 651635; S2 cells (HEK-293 line with an ATXN2-luciferase reporter) viability, CellTiter-Fluor protease fluorescence, 24 h; also: nearly all actives have a fitted effect of over 40% in size
HT1080NT lethal: kills 2HG-producing HT-1080-NT fibrosarcoma cells. 360,000 compounds, 1.6% hits. HT-1080-NT fibrosarcoma viability, CellTiter-Glo ATP luminescence, 48 h. Potency, µM (top dose mostly 46.1 µM), without a hit: top-dose activity, negative = less viability, most hits filed as cytotoxic;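 also: NT is the 2HG producing partner of a matched IDH1 knockdown line; 0% = DMSO-treated cells and -100% = media-only wells without cells; nearly all actives have a fitted effect of over 55% in size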
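Viability by CellTiter-Glo luminescence after 48 h compound exposure at 37C of HT-1080-NT cells (750/well, RPMI, 5% FBS). % activity scaled between DMSO wells and medium-only wells, then curve-fitted and categorized by curve class.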
ATXN2 expr inh: inhibitors of ATXN2 expression | HEK-293 ATXN2-luciferase reporter, luminescence, 24 h | Potency, µM (series often up to 57 µM), for the others: top-dose activity change, negative = inhibition, actives largely listed as inhibitors | 360,000 compounds, 0.72% hits | AID 1745845; also: % is scaled to controls: 0 for no effect and ±100 for the full control effect; nearly all actives have a fitted effect of over 55% in size
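qHTS (up to 57 uM final) was run with 24 h compound exposure of reporter cells at 37 °C. Each well was multiplexed: SteadyGlo luminescence measured ATXN2-luciferase expression after a fluorogenic Gly-Phe-AFC viability readout (25 uM final).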
HT1080 IDH1KD tx: kills HT-1080 cells with IDH1 knockdown; HT-1080 IDH1 knockdown viability, ATP luminescence, 48 h; 360,000 compounds, 2% hits; Potency, µM (series often up to 46.1 µM), for the others: at the top dose activity, negative = toxicity, most hits filed as cytotoxic;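 also: 0% = DMSO wells and -100% = cell-free medium wells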
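CellTiter-Glo luminescence after 48 h compound exposure at 37 degrees C of IDH1-knockdown HT-1080 cells in 5% FBS RPMI. %Activity scaled between DMSO wells and cell-free media wells, with curves fitted and assigned curve classes.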
KB-V1 cytotox: kills drug-selected multidrug resistant KB-V1 cells; KB-V1 MDR cells viability, CellTiter-Glo, 72 h; Potency, µM (top dose mostly 46.1 µM), most hits filed as cytotoxic; 400,000 compounds, 3.4% hits; also: % is scaled to controls: 0 for no effect and ±100 for the full control effect; nearly all actives have a fitted effect of over 60% in size
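qHTS viability screen in drug-selected KB-V1 MDR cells: 72 h compound treatment at 37 degrees C, ATP luminescence end point.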
* marks the source's active call; other numbers are inactive results; i = inactive; u = inconclusive; x = not tested or not shown. Calls follow the shape of the dose curve; as a rule, active = well fitted curve in the direction sought with a large enough effect; inconclusive = small, poorly fitted or top-dose-only effect, or another doubt; inactive = no such curve, though single readings can be large; an effect the other way counts as inactive or inconclusive. Potency is read from the fitted curve at half-maximal effect.

SMILES | KB-3-1 cytotox | S2 tox | HT1080NT lethal | ATXN2 expr inh | HT1080 IDH1KD tx | KB-V1 cytotox
CCCCNC(=O)C1(C)CCCCN1C(=O)c1oc2ccccc2c1C (stereo not drawn) | i | i | 7% | 0% | -6% | i
Cc1ccc(CSc2nc3ccncc3[nH]2)cc1 | 12µM* | u | u | u | u | i
Nc1ccc(N2CCN(c3ccc(F)cc3)CC2)cc1 | i | u | -17% | u | -18% | i
CCOc1ccccc1NC(=O)C1CCN(S(=O)(=O)c2ccccc2)CC1 | i | i | x | -3% | x | u
CCN(C(=O)c1cc2c(Cl)nc3ccccc3c2s1)c1cccc(Cl)c1 | i | i | x | 8% | x | i
CCn1c(SCC(=O)Nc2nc(-c3ccc(C)cc3)cs2)nnc1-c1ccccc1O | u | i | u | -15% | u | i
O=C(CN1CCCCC1)NCC(=O)Nc1ccc(F)c(F)c1F | i | i | 0% | -7% | -2% | i
Cc1oc(-c2ccc(Cl)cc2)nc1CS(=O)CC(=O)NCCN1CCCCCC1 (stereo not drawn) | i | i | -6% | x | -7% | i
O=C(NCc1cccnc1)c1cccc(NS(=O)(=O)c2ccc(Br)cc2)c1 | 5.8µM* | i | 4.6µM* | -23% | 3.3µM* | i
Cc1cc(C)cc(NC(=O)/C(C#N)=C/c2cn(CC(=O)NCc3ccco3)c3ccccc23)c1 | u | i | 10µM* | u | 9.2µM* | u
Cc1[nH]nc2ncc(C(=O)c3cc(F)ccc3O)cc12 | u | i | -15% | 2% | -15% | 8.2µM*
COCc1c(C(=O)NC2CCCC2)cnn1-c1nccc(-c2ccco2)n1 | x | i | x | x | x | x
CC(=O)Nc1ccc(-c2ccnc3c2CC(C(=O)Nc2cccc(C(F)(F)F)c2)O3)cc1 (stereo not drawn) | u | u | u | u | 16µM* | 23µM*
C=C(C)c1cccc(C(C)(C)NC(=O)Nc2cc(C)ccn2)c1 | u | u | -5% | -1% | -13% | 16µM*
NC(=O)c1cccc(-c2ccnc3c2CC(C(=O)NCCc2ccccc2)O3)c1 (stereo not drawn) | u | i | u | 1% | 7.3µM* | i
C[C@]12CC[C@@H]3c4ccc(O)cc4CC[C@H]3[C@H]1[C@@H](O)[C@@H](O)[C@H]2O | x | x | x | 20% | x | x
COc1ccccc1N1CCN(CC(=O)Nc2cc(C)nn2-c2nc(C)cc(C)n2)CC1 | 4.6µM* | i | u | -3% | u | i
COc1cc(C(=O)NCc2ccccc2Cl)ccc1OCC(=O)N1CCOCC1 | i | i | 10% | 1% | 10% | u
CCOC(=O)CSC1=C(C#N)C(c2ccc(C)s2)CC(=O)N1 (stereo not drawn) | 5.2µM* | i | 0.71µM* | -25% | 1.8µM* | 1.8µM*
O=C(NCC(c1cccs1)N1CCOCC1)c1ccc(Cl)s1 (stereo not drawn) | u | i | x | -28% | x | 16µM*
C=CCNC(=O)/C(C#N)=C/c1c(N(Cc2ccccc2)Cc2ccccc2)nc2ccccn2c1=O | i | u | -5% | -26% | -29% | 18µM*
COc1cccc(-c2ccc(NC(=O)C3CCCN(Cc4cnn(C(C)C)c4)C3)cc2)c1 (stereo not drawn) | u | i | 18µM* | u | u | i
COc1ccc(NC(=O)c2nc(C)c(C3(C)CC(c4ccccc4)=NO3)s2)cc1 (stereo not drawn) | 4.6µM* | i | u | 7% | u | u
Cc1cc(C)c(S(=O)(=O)Nc2ccc3oc4c(c3c2)CCCC4)cc1C | i | i | x | -36% | x | i
O=C(Cn1ncc(Cl)c(Cl)c1=O)c1ccc(Cl)cc1 | u | u | 15µM* | u | u | u
SMILES | KB-3-1 cytotox | S2 tox | HT1080NT lethal | ATXN2 expr inh | HT1080 IDH1KD tx | KB-V1 cytotox
COc1cccc(NC(=O)C(=O)NCCc2sc(-c3cccc(C)c3)nc2C)c1 | i | i | x | 41% | x | u
Clc1cccc(/C=N/Nc2nnc(Cl)c3ccccc23)c1 | i | i | u | -11% | -11% | i
COc1cc(/C=N/NC(N)=S)cc(Br)c1OCc1ccccc1F | i | i | -10% | u | -19% | 18µM*
CC(C)NC(=O)N1Cc2cc(C(=O)NC3CCC3)nc(-c3cccc(-c4cncnc4)c3)c2[C@H]1CCO | i | i | 0% | -4% | 3% | i
O=C(Nc1ccc(N2CCN(C(=O)c3cccs3)CC2)cc1)c1ccccc1F | u | i | -26% | -24% | -19% | 7.3µM*
O=Cc1cc2ccccc2nc1SCc1ccc(Cl)c(Cl)c1 | 4.6µM* | i | 4.1µM* | -5% | 5.8µM* | 5.8µM*
COc1cc(OC)c(OC)cc1CNCCCSc1nnnn1C | i | i | x | -6% | x | u
Cc1cccc(CNC(=O)c2cnn(-c3nccc(-c4cccs4)n3)c2C2CC2)n1 | x | i | x | x | x | x
Cc1cccc(-n2cc(-c3ccccc3)c3c(N4CCOCC4)ncnc32)c1 | i | i | 21µM* | x | 13µM* | u
COc1ccc(C(=O)C(OC(=O)c2ccc(C)c(NC(C)=O)c2)c2ccccc2)cc1 (stereo not drawn) | i | i | -13% | 25% | -7% | i
CC1(C(=O)NCc2cccs2)Cc2c(-c3ccc(C(N)=O)cc3)ccnc2O1 (stereo not drawn) | 15µM* | i | u | 0% | 15µM* | i
COc1ccc(-c2nc3cc(F)ccc3cc2CN(C(=O)c2ccc3c(c2)OCO3)C2CC2)cc1 | x | i | x | x | x | x
CC(C)Oc1ccc(C(=O)Nc2ccc(Cl)c(S(=O)(=O)Nc3ccc(Cl)cc3)c2)cc1 | u | u | u | u | -28% | 5.8µM*
Cc1cn2c(=O)cc(COc3ccc(NC(=O)c4cccc(F)c4)cc3)nc2s1 | i | i | x | -10% | x | i
CCOC(=O)C1=C(CN2CCN(c3ccccc3OC)CC2)NC(=O)NC1c1ccccc1 (stereo not drawn) | i | u | x | -21% | x | i
CCN(CC)CCCN(C(=O)c1ccc(F)cc1)c1nc(-c2ccc(OC)cc2)cs1 | i | u | u | -35% | 23µM* | i

Assay outcomes as filed in PubChem.
